The text below walks through data of PubChem BioAssay (Tox21).

SMILES strings stand for the structures. Inconclusive results are not listed. Activity calls are given as the source filed them. Unless noted, calls follow the shape of the dose curve; as a rule, active = well fitted curve in the direction sought with a large enough effect in the repeat runs; inconclusive = weak or mixed curves; inactive = no such curve, though single readings can be large; an effect the other way counts as inactive or inconclusive.

The nature of assay [1]: qHTS assay to identify small molecule antagonists of the glucocorticoid receptor (GR) signaling pathway - cell viability counter screen (AID 720693). Also: nearly all actives have a fitted effect of over 55% in size.
Assay [2] in a line: qHTS assay for identifying genotoxic compounds that show differential cytotoxicity against isogenic chicken DT40 cell lines with known DNA damage response pathways - wild type cell line (AID 743012). Also: nearly all actives have a fitted effect of over 60% in size. An outline of the steps:
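Parental DNA repair-proficient DT40 cells, 300 per well, were pre-incubated ~0.5 h at 37 C/5% CO2, pin-dosed with compounds in DMSO, then incubated 40 h. Viability was read as CellTiter-Glo luminescence after 30 min at room temperature.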
On the technique in general: qHTS replaces the single test concentration by a dilution series.

Assay [3] is described as follows: qHTS assay for identifying genotoxic compounds that show differential cytotoxicity against isogenic chicken DT40 cell lines with known DNA damage response pathways - Rev3 mutant cell line (AID 743014). Also: nearly all actives have a fitted effect of over 55% in size.
Assay [4] in a line: qHTS assay for identifying genotoxic compounds that show differential cytotoxicity against isogenic chicken DT40 cell lines with known DNA damage response pathways - Rad54/Ku70 mutant cell line (AID 743015). Also: nearly all actives have a fitted effect of over 60% in size.
Assay [5] is described as follows: qHTS assay to identify small molecule antagonists of the androgen receptor (AR) signaling pathway - cell viability counter screen (AID 743033; also: nearly all actives have a fitted effect of over 45% in size).
Assay [6] addresses Androgen receptor (Homo sapiens) (UniProt P10275). The experiment in a line: qHTS assay to identify small molecule antagonists of the androgen receptor (AR) signaling pathway (AID 743035; active = well fitted inhibition curve with a large enough effect in the signal ratio in the repeat runs, not every such curve was filed as active; the % refers to the signal ratio). The gist of the method:
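HEK293 cells stably carrying a UAS-driven beta-lactamase reporter (AR-UAS-bla GripTite) were plated for 4 h at 37C, then given compound and the agonist R1881 and incubated 16 h. Reporter activity was read by LiveBLAzer B/G FRET fluorescence after 2 h at room temperature.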

Assay [7] shares this target. Kind of assay: qHTS assay to identify small molecule agonists of the androgen receptor (AR) signaling pathway (AID 743036; active = well fitted activation curve with a large enough effect in the signal ratio in the repeat runs, with a control signal flat, not every such curve was filed as active; the % refers to the signal ratio). The gist of the method:
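In this Tox21 qHTS, 2,000 HEK293 AR-bla cells per well were incubated with compounds for 16 h at 37C and 5% CO2. Fluorescence intensity was recorded 2 h after adding LiveBLAzer B/G FRET substrate at room temperature.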

For assay [8] the target is unchanged. Kind of assay: qHTS assay to identify small molecule agonists of the androgen receptor (AR) signaling pathway using the MDA cell line (AID 743040; also: nearly all actives have a fitted effect of over 20% in size). An outline of the steps: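 MDA-kb2 breast carcinoma cells stably carrying an MMTV-driven luciferase reporter (AR- and GR-responsive) were seeded and held 5 h at 37C, 0% CO2, then exposed to compounds in DMSO for 16 h. Luminescence was read 30 min after ONE-Glo addition.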

Assay [9] can be described thus: qHTS assay to identify small molecule antagonists of the androgen receptor (AR) signaling pathway using the MDA cell line - cell viability counter screen (AID 743041; also: nearly all actives have a fitted effect of over 45% in size). An outline of the steps: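 MDA-kb2 AR-luc human breast carcinoma cells (MMTV-luciferase, AR/GR responsive) were treated with compounds plus R1881 agonist for 16 h at 37 °C. Viability was read as CellTiter-Fluor fluorescence in the same wells as the reporter assay.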

For assay [10], the target named is Androgen receptor (Homo sapiens) (UniProt P10275). Kind of assay: qHTS assay to identify small molecule antagonists of the androgen receptor (AR) signaling pathway using the MDA cell line (AID 743042; also: nearly all actives have a fitted effect of over 55% in size). The gist of the method: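 MDA-kb2 cells (human breast carcinoma, stably carrying an MMTV-luciferase reporter responsive to AR and GR) were plated at 3,000 cells/well and preincubated 5 hr at 37C, then given compound plus R1881 agonist for 16 h. ONE-Glo luminescence was read.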
Sequence of Androgen receptor (Homo sapiens) (P10275 whole entry, looked up): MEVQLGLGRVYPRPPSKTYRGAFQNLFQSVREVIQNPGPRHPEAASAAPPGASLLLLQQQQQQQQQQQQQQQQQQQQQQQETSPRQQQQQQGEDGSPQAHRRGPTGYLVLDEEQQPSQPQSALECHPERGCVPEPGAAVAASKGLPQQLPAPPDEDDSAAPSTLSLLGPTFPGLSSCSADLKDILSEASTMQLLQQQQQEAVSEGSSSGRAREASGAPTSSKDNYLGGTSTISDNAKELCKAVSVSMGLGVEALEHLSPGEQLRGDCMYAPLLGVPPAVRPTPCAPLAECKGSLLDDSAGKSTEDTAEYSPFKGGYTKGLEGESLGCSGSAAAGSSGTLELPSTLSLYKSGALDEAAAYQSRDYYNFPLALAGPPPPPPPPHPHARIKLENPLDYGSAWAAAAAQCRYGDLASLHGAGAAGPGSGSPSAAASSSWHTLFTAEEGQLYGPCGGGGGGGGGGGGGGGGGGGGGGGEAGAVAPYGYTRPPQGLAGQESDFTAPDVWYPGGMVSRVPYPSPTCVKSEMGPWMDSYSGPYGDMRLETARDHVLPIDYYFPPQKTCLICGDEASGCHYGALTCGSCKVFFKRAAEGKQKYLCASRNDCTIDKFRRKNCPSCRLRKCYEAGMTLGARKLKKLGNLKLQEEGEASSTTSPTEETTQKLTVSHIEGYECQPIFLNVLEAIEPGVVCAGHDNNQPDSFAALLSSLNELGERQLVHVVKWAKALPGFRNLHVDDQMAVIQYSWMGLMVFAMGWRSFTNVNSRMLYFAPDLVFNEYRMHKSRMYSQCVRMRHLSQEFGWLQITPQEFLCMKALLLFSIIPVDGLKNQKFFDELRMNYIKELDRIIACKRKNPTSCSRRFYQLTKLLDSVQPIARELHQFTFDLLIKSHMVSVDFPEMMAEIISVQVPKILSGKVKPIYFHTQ

A short description of assay [11]: qHTS assay to identify small molecule antagonists of the thyroid receptor (TR) signaling pathway - cell viability counter screen (AID 743064). Also: nearly all actives have a fitted effect of over 50% in size. An outline of the steps:
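Counter screen for cytotoxicity: compound plus T3 (1 nM final) on GH3.TRE-Luc cells, 23.5 h at 37 °C, then fluorescence viability readout with CellTiter-Fluor.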

The nature of assay [12]: qHTS assay to identify small molecule antagonists of the thyroid receptor (TR) signaling pathway (AID 743065). Also: series mostly up to about 70 µM; nearly all actives have a fitted effect of over 55% in size. The gist of the method: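 GH3.TRE-Luc rat pituitary cells carrying two TR response elements driving luciferase were plated for 4 h, given compound plus 1 nM T3 (final), and incubated 23.5 h at 37 C. ONE-Glo luminescence measured reporter inhibition; CellTiter-Fluor fluorescence tracked cytotoxicity.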

Assay [13] concerns thyroid hormone receptor (rat, GH3 cells). Kind of assay: qHTS assay to identify small molecule agonists of the thyroid receptor (TR) signaling pathway (AID 743066; calls by dose curve).
For assay [14], the target named is Estrogen receptor (Homo sapiens) (UniProt P03372). The experiment in a line: qHTS assay to identify small molecule antagonists of the estrogen receptor alpha (ER-alpha) signaling pathway (AID 743069; active = well fitted curve in the direction sought with a large enough effect in the signal ratio in the repeat runs, not every such curve was filed as active; the % refers to the signal ratio). The gist of the method:
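HEK293 cells stably carrying an ER-alpha-UAS-bla beta-lactamase reporter were pre-cultured overnight in 2% charcoal-stripped FBS medium. Test compounds in DMSO were added together with 17beta-estradiol for 18 hr at 37C. Read-out was fluorescence after 2 hr with LiveBLAzer B/G FRET substrate at room temperature.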

Assay [15] can be described thus: qHTS assay to identify small molecule antagonists of the estrogen receptor alpha (ER-alpha) signaling pathway - cell viability counter screen (AID 743074; calls by dose curve; also: nearly all actives have a fitted effect of over 45% in size).
The target of assay [16] is Estrogen receptor (Homo sapiens) (UniProt P03372). Kind of assay: qHTS assay to identify small molecule agonists of the estrogen receptor alpha (ER-alpha) signaling pathway (AID 743075; calls by dose curve).
Sequence of Estrogen receptor (Homo sapiens) (P03372 whole entry, looked up): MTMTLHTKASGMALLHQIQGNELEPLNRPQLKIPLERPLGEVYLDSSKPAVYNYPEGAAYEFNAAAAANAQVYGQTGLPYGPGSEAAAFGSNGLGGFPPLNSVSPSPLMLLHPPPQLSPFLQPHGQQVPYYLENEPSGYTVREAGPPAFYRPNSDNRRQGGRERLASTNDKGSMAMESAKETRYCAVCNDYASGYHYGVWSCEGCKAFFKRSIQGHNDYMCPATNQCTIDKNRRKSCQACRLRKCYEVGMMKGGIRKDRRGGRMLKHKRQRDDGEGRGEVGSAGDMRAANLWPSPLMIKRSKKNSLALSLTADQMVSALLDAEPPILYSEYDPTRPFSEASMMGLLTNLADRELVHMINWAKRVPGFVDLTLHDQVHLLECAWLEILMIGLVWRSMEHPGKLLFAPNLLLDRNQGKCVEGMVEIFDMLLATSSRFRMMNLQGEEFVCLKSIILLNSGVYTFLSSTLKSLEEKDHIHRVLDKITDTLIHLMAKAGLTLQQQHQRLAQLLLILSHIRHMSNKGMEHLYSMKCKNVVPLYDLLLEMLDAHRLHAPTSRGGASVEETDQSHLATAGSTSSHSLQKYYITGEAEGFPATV
Assay [17] shares this target. The experiment in a line: qHTS assay to identify small molecule agonists of the estrogen receptor alpha (ER-alpha) signaling pathway using the BG1 cell line (AID 743079). Also: nearly all actives have a fitted effect of over 20% in size. Also: potency is read from the fitted curve at half-maximal effect.
The nature of assay [18]: qHTS assay to identify small molecule antagonists of the estrogen receptor alpha (ER-alpha) signaling pathway using the BG1 cell line (AID 743080; calls by dose curve;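 also: BG1 cells stimulated with 17beta-estradiol alongside compound; series mostly up to about 70 µM; nearly all actives have a fitted effect of over 25% in size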). The gist of the method: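 Readout is ONE-Glo luminescence, taken 30 min at room temperature after reagent addition, preceded by a CellTiter-Fluor viability read; BG1-Luc-4E2 cells had received compound and 17beta-estradiol for 21.5 h at 37 C.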

Assay [19] can be described thus: qHTS assay to identify small molecule antagonists of the estrogen receptor alpha (ER-alpha) signaling pathway using the BG1 cell line - cell viability counter screen (AID 743081).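 Also: compound given together with 17beta-estradiol as the ER stimulus; series mostly up to about 70 µM; nearly all actives have a fitted effect of over 45% in size.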
The target in assay [20] is Aromatase (Homo sapiens) (UniProt P11511). The experiment in a line: qHTS assay to identify aromatase inhibitors (AID 743083).
Sequence of Aromatase (Homo sapiens) (P11511 whole entry, looked up): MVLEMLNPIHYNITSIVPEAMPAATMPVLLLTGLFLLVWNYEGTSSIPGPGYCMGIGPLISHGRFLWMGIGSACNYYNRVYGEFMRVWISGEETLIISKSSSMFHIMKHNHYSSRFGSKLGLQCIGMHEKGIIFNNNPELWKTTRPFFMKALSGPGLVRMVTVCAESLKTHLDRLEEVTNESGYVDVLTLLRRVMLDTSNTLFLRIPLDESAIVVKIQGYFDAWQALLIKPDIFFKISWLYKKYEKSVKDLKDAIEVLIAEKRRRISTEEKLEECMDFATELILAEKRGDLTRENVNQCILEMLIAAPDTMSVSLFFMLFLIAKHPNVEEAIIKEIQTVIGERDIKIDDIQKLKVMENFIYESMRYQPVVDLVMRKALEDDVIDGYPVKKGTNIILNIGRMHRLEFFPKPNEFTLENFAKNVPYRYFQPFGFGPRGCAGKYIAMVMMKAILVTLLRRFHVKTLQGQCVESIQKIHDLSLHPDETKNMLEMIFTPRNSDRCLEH

For the compound `Nc1ccnc(=O)[nH]1`, the Potency entry in assay [1], in [2], in assay [3], in assay [4], in assay [6] and in [11] was “inactive” in each case. In addition, the Potency result in assay [12], in [13], in assay [14], in [15], in assay [16] and in assay [17] was “inactive” throughout. For the same compound, the compound was called inactive in assay [5], in assay [7], in assay [8], in assay [9], in assay [10] and in assay [18]. Moreover, the compound was called inactive in [19] and in [20].
For the compound `CCCCC[Si](OCC)(OCC)OCC`, the Potency result in [1], in [2], in [3], in assay [4], in assay [11] and in assay [15] was “inactive” throughout. The compound was classed as inactive in assay [5], in [7], in assay [8], in assay [9], in [10] and in assay [19]. For the same compound, the call in assay [20] was inactive.
Turning to `CC(=O)OC(C(=O)c1ccccc1)c1ccccc1` (stereo unspecified), the Potency result in [1], in assay [2], in assay [3], in assay [4], in assay [6] and in [12] was “inactive” each time. Moreover, the Potency entry in assay [13], in assay [14], in assay [15] and in [16] was “inactive” each time. Besides, the call in [5], in [7], in [8], in assay [10], in assay [18] and in assay [19] was inactive. In assay [20], the call was inactive.
Take `O=CN1CCOCC1`: the Potency result in [1], in assay [2], in assay [3], in [4], in assay [11] and in assay [12] was “inactive” each time. Also, the Potency result in assay [13], in assay [14], in [15], in assay [16] and in assay [17] was “inactive” each time. Further, the compound was classed as inactive in assay [5], in [7], in [8], in [9], in [10] and in [18]. The call in assay [19] and in assay [20] was inactive.
As for `CC(=O)c1ccc(OCC(=O)N2CCCCC2)cc1`, the Potency entry in [1], in assay [2], in assay [3], in [4], in assay [11] and in assay [12] was “inactive” in each case. For the same compound, the Potency entry in [13], in assay [14], in [15] and in assay [16] was “inactive” each time. In addition, the call in [5], in assay [9] and in [20] was inactive. Moreover, the Potency in assay [17] is 18.8 µM (active).
In the case of `C=CC(C)(O)CC/C=C(\C)CC` (stereo unspecified), the Potency result in [1], in assay [2], in [3], in assay [4], in assay [11] and in [12] was “inactive” in each case. The Potency result in [13], in assay [14], in [15], in [16] and in assay [17] was “inactive” throughout. Moreover, the outcome in [5], in assay [9], in [18], in [19] and in assay [20] was inactive.
For `CCc1nccnc1C`, the Potency entry in [1], in [2], in assay [3], in assay [4], in assay [11] and in assay [12] was “inactive” in each case. In addition, the Potency result in assay [13], in assay [14], in [15], in assay [16] and in assay [17] was “inactive” in each case. In addition, the compound was called inactive in [5], in [9], in assay [18], in [19] and in [20].
For `CC(C)CCO`, the Potency entry in assay [1], in assay [2], in [3], in assay [4], in [11] and in assay [12] was “inactive” each time. The Potency result in assay [13], in assay [14], in [15], in assay [16] and in [17] was “inactive” throughout. Besides, the outcome in assay [5], in assay [9], in assay [18], in [19] and in assay [20] was inactive.
